Compounds with a hit are over-represented: about 6.3% of the library has one in this group of screens.
tim10-1 inh – growth inhibitors of tim10-1 mutant yeast, primary screen, luminescence, uHTS; S. cerevisiae tim10-1 ts strain growth, BacTiter-Glo, 24 h; inhibition, % at 20 µM; 2.2% of 330,000 active; AID 463190, 2010;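 active = inhibition of at least 40%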;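 also: mutant grown at 25 °C; 0% = DMSO wells with yeast and 100% = wells holding no yeast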
tim23-1 inh – growth inhibitors of tim23-1 mutant yeast, primary screen, luminescence, uHTS; S. cerevisiae tim23-1 growth, BacTiter-Glo luminescence, 24 h; inhibition, % at 20 µM; 1.3% of 330,000 active;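 active = growth inhibition of the mutant yeast at or above 50%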;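 also: temperature-sensitive mutant grown at 25 °C; plate controls were DMSO-treated mutant yeast for no effect and medium wells lacking yeast for full effect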
MPTP inh – mitochondrial permeability transition pore inhibitors, primary screen, biochemical, isolated mouse mitochondria, absorbance; inhibition, % at 10 µM; Ca2+ swelling absorbance, 30 min; 1.4% of 360,000 active; AID 602449, 2012;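 active = inhibition of 50% or more, scaled per plate between neutral and stimulator controls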;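 also: 0% = DMSO wells given calcium and 100% = 1 mM EGTA wells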
Mdm2-MdmX inh – inhibitors of human Mdm2-MdmX association, primary screen, cell-based, luminescence, split luciferase, SaOS-2, uHTS; Protein Mdm4 (Homo sapiens) + E3 ubiquitin-protein ligase Mdm2 (Homo sapiens), …; SaOS-2 split-luciferase Mdm2/MdmX complementation; inhibition, % at 8 µM; 3% of 330,000 active; AID 485346, 2010;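 active = inhibition of at least 50% at 8 µM in the primary screen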
Target sequence (O15151 whole entry, looked up): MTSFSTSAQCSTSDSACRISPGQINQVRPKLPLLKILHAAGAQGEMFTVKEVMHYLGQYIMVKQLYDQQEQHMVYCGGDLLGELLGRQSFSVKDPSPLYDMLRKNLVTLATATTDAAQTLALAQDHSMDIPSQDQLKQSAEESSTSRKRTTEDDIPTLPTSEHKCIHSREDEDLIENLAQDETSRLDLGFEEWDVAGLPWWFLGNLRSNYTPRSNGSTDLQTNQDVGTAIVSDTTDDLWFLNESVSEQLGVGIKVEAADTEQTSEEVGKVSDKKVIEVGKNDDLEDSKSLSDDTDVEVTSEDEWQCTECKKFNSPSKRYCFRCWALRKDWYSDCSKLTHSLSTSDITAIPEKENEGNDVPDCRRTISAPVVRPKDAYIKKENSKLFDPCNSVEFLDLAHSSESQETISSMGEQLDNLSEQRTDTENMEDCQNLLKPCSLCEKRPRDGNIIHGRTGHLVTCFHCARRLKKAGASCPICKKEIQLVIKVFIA
Target sequence (Q00987 whole entry, looked up): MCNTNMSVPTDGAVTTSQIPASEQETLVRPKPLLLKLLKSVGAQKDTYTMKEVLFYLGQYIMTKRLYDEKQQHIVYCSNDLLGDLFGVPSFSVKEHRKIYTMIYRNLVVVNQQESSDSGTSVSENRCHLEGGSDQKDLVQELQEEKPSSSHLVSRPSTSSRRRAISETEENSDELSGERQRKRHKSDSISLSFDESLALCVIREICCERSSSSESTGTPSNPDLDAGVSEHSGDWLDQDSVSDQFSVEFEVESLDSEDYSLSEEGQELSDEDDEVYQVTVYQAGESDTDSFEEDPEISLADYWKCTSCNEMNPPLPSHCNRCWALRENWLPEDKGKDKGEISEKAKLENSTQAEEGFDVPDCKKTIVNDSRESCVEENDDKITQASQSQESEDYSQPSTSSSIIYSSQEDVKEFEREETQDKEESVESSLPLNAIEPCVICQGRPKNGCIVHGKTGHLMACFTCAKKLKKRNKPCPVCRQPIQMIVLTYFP
TIM10 inh – growth inhibitors of isogenic TIM10 control yeast, primary screen, counter-screen for tim10-1 yeast inhibitor project, luminescence, uHTS | AID 463195, 2010 | S. cerevisiae TIM10 strain growth, BacTiter-Glo luminescence, 24 h | inhibition, % at 10 µM | 1.4% of 330,000 active;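 active = inhibition of 40% or more at the single tested concentration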;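 also: wild-type TIM10 isogenic control strain grown at permissive 25 °C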
tim10 confirm – growth inhibitors of wild-type TIM10 yeast, confirmation, counter-screen for tim10-1 synthetic lethality project, single concentration, luminescence, S. cerevisiae | shares compounds with TIM10 inh | AID 463215, 2010 | S. cerevisiae tim10 strain growth, BacTiter-Glo luminescence, 24 h | inhibition, % at 10 µM | 63% of 4,600 active;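 active = inhibition of yeast growth at or above a set limit in either of two replicates at 10 µM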;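 also: this counterscreen used the strain with wild-type TIM10; 0% = yeast with DMSO and 100% = medium wells lacking yeast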
* marks the source's active call; other numbers are inactive results; x = no result given.

SMILES | tim10-1 inh | tim23-1 inh | MPTP inh | Mdm2-MdmX inh | TIM10 inh | tim10 confirm
Cc1ccc(NC(=O)COC(=O)Cc2cccs2)cc1S(=O)(=O)N1CCOCC1 | 1 | 9 | 1 | 22 | 97* | -6
O=C(Cc1ccc(Cl)cc1)NC(=S)Nc1ccccc1N1CCOCC1 | 28 | 44 | 2 | -1 | 42* | 34*
Cc1c([N+](=O)[O-])cc(C(=O)Oc2ccc(Br)cc2C(=S)N2CCCCC2)cc1[N+](=O)[O-] | 34 | 21 | 8 | 12 | 44* | 32*
O=C(C1CCCCC1)N1C[C@@H](O)[C@H](n2cc(-c3ccc(F)cc3)nn2)C[C@@H]1c1ccccc1 | x | x | -1 | x | x | x
CCCN1CCN(CCCNC(=S)Nc2ccc3nc(N4CCN(CC)CC4)cc(C)c3c2)CC1 | -26 | -76 | 0 | 29 | -35 | x
COc1cccc(C(O)c2nc(-c3cccc(CO)c3)cs2)c1 (stereo unspecified) | x | x | -1 | x | x | x
CC(=O)NCc1ccc(C(=O)CCl)cc1 | 13 | 31 | 0 | -4 | 4 | x
COc1ccc(COC(=O)CCCN=C2NS(=O)(=O)c3ccccc32)cc1F | x | x | 2 | x | x | x
COc1cccc(NC(=O)C2(C)CCN2C(=O)CC2CCCC2)c1 (stereo unspecified) | x | x | 1 | x | x | x
CCc1ccc(C(=O)NNc2ccc(Cl)cc2)cc1 | 5 | 31 | 2 | 1 | 53* | 53*
CC(C)CCn1c(N2CCN(c3cccc(Cl)c3)CC2)nc2c1c(=O)[nH]c(=O)n2C | 27 | 21 | 1 | 26 | 41* | -8
C(=C\c1ccccc1)/CN1CCN(C(c2nnnn2Cc2ccccc2)C2CC2)CC1 (stereo unspecified) | x | x | 1 | x | x | x
COc1cc2cc(/C=C/C(=O)c3ccco3)c(Cl)nc2cc1OC | 36 | 49 | -3 | 34 | 36 | x
COC(=O)c1ccc(N2C(=O)CC(SCC(=O)Nc3ccc(OC)cc3)C2=O)cc1 (stereo unspecified) | 21 | 28 | 0 | -19 | 13 | x
Nc1ccccc1N=c1ssnc1Cl | x | x | 0 | x | x | x
CCCCCC(=O)N1C[C@@H](O)[C@H](n2cc(COC(=O)c3ccccc3)nn2)C[C@@H]1c1ccc(Cl)cc1 | x | x | -1 | x | x | x
CC1(C)C([N+](=O)[O-])C(c2ccc(Cl)cc2)NC(c2ccc(Cl)cc2)C1[N+](=O)[O-] (stereo unspecified) | 37 | 30 | 11 | 9 | 42* | 38*
COc1ccc(CNC(=S)Nc2cc(C)cc(C)c2)cc1 | 27 | 15 | -1 | 25 | 41* | -15
CC(=O)c1ccccc1NS(=O)(=O)c1c(C)nn(-c2ccccc2)c1C | 32 | 48 | 0 | 31 | 47* | 30
Cc1ccc(C)c(NC(=S)NCc2ccc3c(c2)OCO3)c1 | 25 | 3 | -1 | 22 | 41* | 0
CCOC(=O)N/N=C/c1ccccc1OCc1ccc(Cl)cc1 | 32 | 47 | 2 | -20 | 44* | 33*
Cc1ccc(NC(NC(=O)c2cccs2)C(Cl)(Cl)Cl)cc1 (stereo unspecified) | 35 | 32 | 8 | 24 | 50* | 38*
C=C(C)c1cccc(C(C)(C)NC(=O)N2CCN(C(=O)OCC)CC2)c1 | x | x | -2 | x | x | x
CCCCN(C=O)c1c(CC)nc2c(OCC(=O)N3CCOCC3)cccn12 | x | x | -1 | x | x | x
C[C@H](O)[C@@H]1C(=O)N2CCc3c([nH]c4ccccc34)[C@@H]2C[C@@H]1N(C)Cc1ccc(Cl)cc1 | x | x | -3 | x | x | x
SMILES | tim10-1 inh | tim23-1 inh | MPTP inh | Mdm2-MdmX inh | TIM10 inh | tim10 confirm
Cc1ccc(C2CC2c2n[nH]c(=S)n2-c2ccc(Cl)cc2)cc1 (stereo unspecified) | 27 | 31 | 6 | 10 | 51* | 42*
O=C(O)c1ccccc1NC(=S)NC(=O)c1sc2ccccc2c1Cl | -12 | 17 | -6 | 4 | 11 | x
COc1cc2c(C(=O)N3CCOCC3)c(CSc3ccccc3)n(C)c2cc1Br | 39 | 47 | 0 | 3 | 40* | 30*
CCOC12NC(=O)CC(=O)N1C(c1ccccc1)=CS2 (stereo unspecified) | 36 | 43 | 2 | 15 | 43* | 28
O=C(O)/C=C\c1cc2c(cc1[N+](=O)[O-])OCO2 | 18 | 10 | -1 | -6 | 0 | x
COc1ccc(NC(=O)c2ccccc2C)cc1 | -1 | 3 | -1 | -26 | 85* | 10
Cc1cc(C)c2cccc(NC(=S)NC(=O)c3ccccc3)c2n1 | 28 | 8 | 3 | 8 | 19 | x
CC(C)COP(=O)(c1ccc(N(C)C)cc1)C(O)c1ccc(Br)cc1 (stereo unspecified) | 27 | 26 | 1 | 19 | 42* | 35*
Cc1ccc(-c2ccc(CN3C(C(C)C)C(=O)N(Cc4cn(CCC5OCCO5)nn4)CCS3(=O)=O)cc2)c(C)c1 (stereo unspecified) | x | x | 0 | x | x | x
OCC(Cc1ccccc1)Nc1c2ccccc2nc2ccccc12 (stereo unspecified) | 14 | 27 | 4 | 46 | 56* | -7
COc1ccc(OC)c2[nH]c(=O)c(CCNC(=O)c3ccc(Br)o3)cc12 | 25 | 18 | 0 | 2 | 47* | 12
O=C(Cc1cccs1)N(Cc1cccs1)C1(C(=O)NC2CCCC2)CCCCC1 | 19 | 31 | 1 | 8 | 27 | x
CN(CC(=O)OCC(N)=O)S(=O)(=O)c1ccc(Cl)cc1 | 8 | 4 | -1 | 1 | 40* | 0
CN(N=Nc1nc[nH]c1C(N)=O)C1CCCCC1 | x | x | -1 | x | x | x
Cc1ccc(C)c(NC(=O)c2cc3c([nH]c4ccccc43)c(C)n2)c1 | -7 | -2 | -1 | 14 | 2 | x
COC(=O)c1ccc(C(=O)N(Cc2ccccc2)c2ccccc2)cc1 | 15 | 16 | 1 | 47 | 46* | -7
Cc1c(C(=O)NC(=S)Nc2ccccc2N2CCCC2)cccc1[N+](=O)[O-] | 39 | 42 | 3 | 34 | 42* | 32*
COc1ccc(-c2ccc3c(c2)c(-c2cccs2)c(-c2cc(OC)cc(OC)c2)n3C)cc1 | 6 | 6 | 1 | 14 | -6 | x
CCOc1ccc(NC(=S)Nc2cc(OC)c(Cl)cc2OC)cc1 | 35 | 30 | -3 | -15 | 40* | 5
COc1ccccc1/C=C/C(=O)c1ccccc1 | x | x | 0 | x | x | x
O=C(NCC1(c2ccccc2)CCCC1)c1ccc(Br)cc1 | 35 | 36 | 0 | 15 | 41* | 13
CC(C)Cc1ccc([C@H](C)C(=O)O)cc1 | -11 | 7 | -5 | 9 | -2 | x
Cc1cccc(C)c1-n1nnnc1C(c1ccnc2ccccc12)N1CCN(C(=O)OCc2ccccc2)CC1 (stereo unspecified) | x | x | 1 | x | x | x
CCOC(=O)C1=C(C)N(CCCC(=O)O)C(=O)NC1c1ccccc1OS(=O)(=O)c1ccccc1[N+](=O)[O-] (stereo unspecified) | -18 | -4 | 1 | 15 | 97* | -11
